For 13 compounds, outcome and AC50 results are on record in PubChem BioAssay (EPA / NIEHS).

Assay [1] has as its target human Opioid Receptor Mu (Opiate Mu), OPRM1 (gene 4988) (UniProt P35372). Put plainly: NVS_GPCR_hOpiate_mu: NovaScreen (NVS) G Protein-Coupled Receptor Assay for human Opioid Receptor Mu (Opiate Mu) (AID 2283290).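 Note: hits lower bound tracer signal versus DMSO meaning displacement of the ligand.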 In a few lines:
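Here, radioligand binding to CHO-extracted receptor was measured after 2.5 h using filter-based scintillation detection. Initial single-concentration screening used 25 uM in duplicate with plate controls; confirmed actives went to concentration-response testing.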

In assay [2] the target is Sodium channel protein type 1 subunit alpha (Rattus norvegicus) (UniProt P04774). In words: NVS_IC_rNaCh_site2: NovaScreen (NVS) Ion Channel Assay for rat Sodium Channel, Site 2 (NaCh) (AID 2283322).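 Note: hit means loss of radioligand binding signal relative to DMSO so AC50 marks displacement.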 In a few lines:
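Initial duplicate single-point testing at 25 uM, followed by concentration-response runs for actives. Binding of radioligand to rat forebrain membranes quantified after 1 h via filter-based radiodetection.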

Assay [3] concerns the target rat Thyrotropin Releasing Hormone Receptor (TRH), Trhr (gene 25570) (UniProt Q01717). In words: NVS_GPCR_rTRH: NovaScreen (NVS) G Protein-Coupled Receptor Assay for rat Thyrotropin Releasing Hormone Receptor (TRH) (AID 2283329).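 Note: hit means lower bound tracer signal versus DMSO baseline.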 In a few lines:
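Test compounds are screened at 25 uM in duplicate against radioligand binding in rat forebrain membranes, with active pairs followed up over a concentration range. Detection uses filter-based radiodetection after a 4 h exposure.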

For assay [4], the target named is D(1A) dopamine receptor (Homo sapiens) (UniProt P21728). Put plainly: NVS_GPCR_hDRD1: NovaScreen (NVS) G Protein-Coupled Receptor Assay for human Dopamine Receptor D1 (DRD1) (AID 2283269). In a few lines:
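Extracted HEK293 DRD1 is incubated 1 h with compound and a tritiated or iodinated radioligand, then filtered and counted. Screening runs 25 uM in duplicate with on-plate positive and negative controls.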

For assay [5], the target named is human Neurokinin, NK2 Receptor, TACR2 (gene 6865) (UniProt P21452). In words: NVS_GPCR_hNK2: NovaScreen (NVS) G Protein-Coupled Receptor Assay for human Neurokinin, NK2 Receptor (AID 2283278).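 Note: actives reduce bound radioligand signal relative to DMSO baseline.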 Summed up: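 Test chemicals displace a radioligand from receptor prepared from CHO cells in a cell-free format, read after 4 hours by scintillation counting on filters. Screening starts at 25 uM in duplicate, and active chemicals then go to concentration series.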

For assay [6], the target named is human Adenosine A2a Receptor (AdoRA2a), ADORA2A (gene 135) (UniProt P29274). Put plainly: NVS_GPCR_hAdoRA2a: NovaScreen (NVS) G Protein-Coupled Receptor Assay for human Adenosine A2a Receptor (AdoRA2a) (AID 2283256). In a few lines: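 Compounds screened in duplicate at 25 uM, with actives followed up in concentration series, for displacement of a radioligand from HEK293-derived receptor protein. Bound counts read by filter scintillation at 1.5 hours, DMSO as baseline.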

Assay [7] concerns the target Muscarinic acetylcholine receptor M2 (Homo sapiens) (UniProt P08172). Put plainly: NVS_GPCR_hM2: NovaScreen (NVS) G Protein-Coupled Receptor Assay for human Muscarinic, M2 Receptor (AID 2283273). In a few lines:
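Filter-based radiodetection read bound radioligand 1 h after dosing CHO-derived membrane protein. Single-concentration duplicates (25 uM) first, then concentration-response for actives; signal loss versus DMSO scored.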

In assay [8] the target is rat Adrenergic Receptor, Alpha 2 (Adra2), Non-selective Binding, Adra2a (gene 25083) (UniProt P22909). In words: NVS_GPCR_rAdra2_NonSelective: NovaScreen (NVS) G Protein-Coupled Receptor Assay for rat Adrenergic Receptor, Alpha 2 (Adra2), Non-selective Binding (AID 2283299). In a few lines: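 Filter-based scintillation counting of radioligand binding to rat cortical membrane receptors, measured 1.25 hours post-dosing; loss of signal versus DMSO indicates displacement. Initial single-concentration duplicate at 25 uM, then concentration series.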

Assay [9] concerns the target human Adenosine A1 Receptor (AdoRA1), ADORA1 (gene 134) (UniProt P30542). In words: NVS_GPCR_hAdoRA1: NovaScreen (NVS) G Protein-Coupled Receptor Assay for human Adenosine A1 Receptor (AdoRA1) (AID 2283254). In a few lines: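 Each chemical is first tested twice at 25 uM, actives later in dilution series, against a radioligand bound to human cortex membranes; after 1 h, filter-retained counts are compared with DMSO controls, lower signal indicating displacement.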

Assay [10] concerns the target human Thromboxane A2 Receptor (TXA2), TBXA2R (gene 6915) (UniProt P21731). Put plainly: NVS_GPCR_hTXA2: NovaScreen (NVS) G Protein-Coupled Receptor Assay for human Thromboxane A2 Receptor (TXA2) (AID 2283282).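 Note: actives reduce bound radioligand signal relative to DMSO baseline.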 Summed up: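 Cell-free radioligand binding with human platelet-derived receptor; 1 h after dosing, filter-based scintillation counting, loss of signal vs DMSO. Primary screen in duplicate at 25 uM.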

The structures appear in SMILES notation. Inconclusive results are not listed. Active and inactive are the calls of the source. Rule for the calls: active = hit-call score of the fitted dose curve at least 0.9, where 1 is the maximum; inconclusive = response in the unintended direction; inactive = score below 0.9.

Sequence of human Thromboxane A2 Receptor (TXA2), TBXA2R (gene 6915) (P21731 whole entry, looked up): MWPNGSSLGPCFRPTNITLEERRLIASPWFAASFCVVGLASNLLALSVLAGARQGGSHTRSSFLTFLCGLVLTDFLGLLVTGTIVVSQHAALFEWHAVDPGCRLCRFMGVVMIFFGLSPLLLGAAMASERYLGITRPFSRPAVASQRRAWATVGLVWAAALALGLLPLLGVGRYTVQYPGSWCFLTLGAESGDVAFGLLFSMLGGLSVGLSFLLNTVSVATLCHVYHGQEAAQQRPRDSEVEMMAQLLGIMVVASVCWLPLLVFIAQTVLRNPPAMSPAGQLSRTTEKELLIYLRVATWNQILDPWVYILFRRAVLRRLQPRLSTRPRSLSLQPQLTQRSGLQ
Sequence of rat Thyrotropin Releasing Hormone Receptor (TRH), Trhr (gene 25570) (Q01717 whole entry, looked up): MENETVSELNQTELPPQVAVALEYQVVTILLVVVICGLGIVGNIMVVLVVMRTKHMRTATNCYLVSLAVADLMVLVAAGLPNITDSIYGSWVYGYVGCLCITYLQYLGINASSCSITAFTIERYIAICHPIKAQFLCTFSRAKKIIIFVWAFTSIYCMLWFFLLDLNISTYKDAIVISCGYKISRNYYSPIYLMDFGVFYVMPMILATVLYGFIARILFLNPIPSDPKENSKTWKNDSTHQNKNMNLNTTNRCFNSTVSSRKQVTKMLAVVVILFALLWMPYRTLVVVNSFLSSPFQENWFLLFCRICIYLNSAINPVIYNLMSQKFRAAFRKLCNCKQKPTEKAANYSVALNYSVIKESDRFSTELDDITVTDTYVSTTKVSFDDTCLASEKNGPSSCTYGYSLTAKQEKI
Sequence of D(1A) dopamine receptor (Homo sapiens) (P21728 whole entry, looked up): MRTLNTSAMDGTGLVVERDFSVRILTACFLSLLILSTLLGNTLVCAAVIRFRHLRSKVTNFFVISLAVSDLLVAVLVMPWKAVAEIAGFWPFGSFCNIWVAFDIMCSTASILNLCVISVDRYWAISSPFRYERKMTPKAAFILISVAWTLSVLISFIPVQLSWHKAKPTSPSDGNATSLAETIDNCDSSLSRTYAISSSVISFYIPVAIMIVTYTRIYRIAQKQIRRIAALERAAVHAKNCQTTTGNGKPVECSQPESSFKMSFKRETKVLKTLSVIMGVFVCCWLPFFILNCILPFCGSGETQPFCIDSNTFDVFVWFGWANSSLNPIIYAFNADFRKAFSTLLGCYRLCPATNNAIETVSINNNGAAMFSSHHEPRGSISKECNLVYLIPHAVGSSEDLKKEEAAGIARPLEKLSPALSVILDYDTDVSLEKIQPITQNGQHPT
Sequence of human Neurokinin, NK2 Receptor, TACR2 (gene 6865) (P21452 whole entry, looked up): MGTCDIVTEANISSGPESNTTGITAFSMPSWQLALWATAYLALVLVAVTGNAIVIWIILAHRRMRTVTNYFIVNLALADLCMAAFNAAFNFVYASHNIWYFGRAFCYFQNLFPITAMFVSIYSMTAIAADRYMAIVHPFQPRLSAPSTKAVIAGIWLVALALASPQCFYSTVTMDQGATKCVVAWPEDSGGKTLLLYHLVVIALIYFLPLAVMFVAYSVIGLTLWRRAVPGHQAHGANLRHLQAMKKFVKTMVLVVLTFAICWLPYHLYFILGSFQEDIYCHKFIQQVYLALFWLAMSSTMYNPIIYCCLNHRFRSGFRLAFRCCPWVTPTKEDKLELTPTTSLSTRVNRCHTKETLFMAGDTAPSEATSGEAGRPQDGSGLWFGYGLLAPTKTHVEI
Sequence of human Opioid Receptor Mu (Opiate Mu), OPRM1 (gene 4988) (P35372 whole entry, looked up): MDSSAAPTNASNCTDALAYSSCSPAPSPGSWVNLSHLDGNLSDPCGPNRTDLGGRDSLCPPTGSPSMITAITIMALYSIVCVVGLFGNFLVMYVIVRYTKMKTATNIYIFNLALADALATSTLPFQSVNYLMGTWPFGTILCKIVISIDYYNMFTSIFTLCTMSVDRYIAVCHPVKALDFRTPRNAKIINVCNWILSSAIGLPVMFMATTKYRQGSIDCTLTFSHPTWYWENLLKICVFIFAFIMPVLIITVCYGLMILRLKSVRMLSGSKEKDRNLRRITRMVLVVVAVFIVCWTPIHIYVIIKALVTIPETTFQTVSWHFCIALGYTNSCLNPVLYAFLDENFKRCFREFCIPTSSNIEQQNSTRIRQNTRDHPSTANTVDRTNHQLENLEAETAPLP
Sequence of Muscarinic acetylcholine receptor M2 (Homo sapiens) (P08172 whole entry, looked up): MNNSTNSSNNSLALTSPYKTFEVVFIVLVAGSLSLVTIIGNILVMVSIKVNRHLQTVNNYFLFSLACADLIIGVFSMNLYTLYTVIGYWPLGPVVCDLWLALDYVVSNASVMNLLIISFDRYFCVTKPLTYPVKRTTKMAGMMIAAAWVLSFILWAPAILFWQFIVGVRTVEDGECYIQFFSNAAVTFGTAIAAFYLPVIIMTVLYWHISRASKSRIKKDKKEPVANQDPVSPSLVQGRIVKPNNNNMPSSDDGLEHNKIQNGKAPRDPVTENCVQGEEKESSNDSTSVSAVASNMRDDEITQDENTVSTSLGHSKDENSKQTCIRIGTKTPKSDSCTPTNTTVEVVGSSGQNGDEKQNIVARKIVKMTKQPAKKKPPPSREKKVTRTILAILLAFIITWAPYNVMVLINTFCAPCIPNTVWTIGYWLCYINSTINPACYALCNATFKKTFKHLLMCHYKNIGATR
Sequence of rat Adrenergic Receptor, Alpha 2 (Adra2), Non-selective Binding, Adra2a (gene 25083) (P22909 whole entry, looked up): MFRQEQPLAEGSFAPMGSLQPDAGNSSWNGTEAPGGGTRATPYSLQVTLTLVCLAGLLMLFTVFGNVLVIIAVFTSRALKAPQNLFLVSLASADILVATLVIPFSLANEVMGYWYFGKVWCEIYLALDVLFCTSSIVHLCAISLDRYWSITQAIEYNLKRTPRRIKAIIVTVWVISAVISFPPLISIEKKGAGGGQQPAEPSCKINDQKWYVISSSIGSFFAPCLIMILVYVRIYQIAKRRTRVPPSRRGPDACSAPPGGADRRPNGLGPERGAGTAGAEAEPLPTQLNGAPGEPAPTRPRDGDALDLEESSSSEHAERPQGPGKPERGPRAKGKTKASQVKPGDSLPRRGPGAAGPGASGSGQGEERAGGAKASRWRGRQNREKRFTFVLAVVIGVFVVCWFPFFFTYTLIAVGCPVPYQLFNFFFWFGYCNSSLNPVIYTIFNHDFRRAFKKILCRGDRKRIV
Sequence of human Adenosine A1 Receptor (AdoRA1), ADORA1 (gene 134) (P30542 whole entry, looked up): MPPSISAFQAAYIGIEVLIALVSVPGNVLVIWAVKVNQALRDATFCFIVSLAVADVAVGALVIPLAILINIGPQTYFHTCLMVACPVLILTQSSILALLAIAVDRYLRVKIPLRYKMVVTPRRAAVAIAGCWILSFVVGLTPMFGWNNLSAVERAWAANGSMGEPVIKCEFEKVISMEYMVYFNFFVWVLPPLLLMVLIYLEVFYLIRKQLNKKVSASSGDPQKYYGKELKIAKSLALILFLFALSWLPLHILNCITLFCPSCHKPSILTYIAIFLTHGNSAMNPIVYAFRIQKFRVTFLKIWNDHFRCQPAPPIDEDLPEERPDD
Sequence of human Adenosine A2a Receptor (AdoRA2a), ADORA2A (gene 135) (P29274 whole entry, looked up): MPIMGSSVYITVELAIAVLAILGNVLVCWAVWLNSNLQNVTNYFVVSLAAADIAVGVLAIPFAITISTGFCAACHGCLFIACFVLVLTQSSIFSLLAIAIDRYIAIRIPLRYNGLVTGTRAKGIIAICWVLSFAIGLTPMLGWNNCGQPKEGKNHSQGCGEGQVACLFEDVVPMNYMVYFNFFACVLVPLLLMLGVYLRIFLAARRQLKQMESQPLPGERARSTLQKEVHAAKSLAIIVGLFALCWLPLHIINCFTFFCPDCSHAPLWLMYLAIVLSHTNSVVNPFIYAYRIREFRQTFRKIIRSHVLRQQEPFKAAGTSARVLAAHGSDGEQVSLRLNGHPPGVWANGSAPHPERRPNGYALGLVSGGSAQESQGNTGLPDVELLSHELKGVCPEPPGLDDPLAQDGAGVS

As for `C#C[C@]1(O)CC[C@H]2[C@@H]3CCc4cc(OC)ccc4[C@H]3CC[C@@]21C`, the outcome in assay [1], in assay [2] and in [3] was inactive.

In general, AC50 refers to the concentration giving half of the maximal activity seen. For the compound `CO[Si](OC)(c1ccccc1)c1ccccc1`, the AC50 in assay [4] was 45.6 µM (active).

Turning to `Nc1ccc([N+](=O)[O-])cc1O`, in assay [5], the result was inactive.

In the case of `CCCCCCOC(=O)c1ccccc1`, in assay [3], the result was inactive.

On to `CCCCCCCCCCCCCCCC[N+](C)(C)Cc1ccccc1`, for which the AC50 in assay [6] was 16.4 µM (active); in assay [4] it was 1.57 µM (active); in [7], 0.584 µM (active); in assay [5] it was 2.11 µM (active); in [1], 1.44 µM (active); in [8], 38.6 µM (active). In addition, the result in assay [2] was inactive.

For `O[Si](c1ccccc1)(c1ccccc1)c1ccccc1`, in assay [2], the outcome was inactive.

As for `Cc1cc(C)cc(O)c1`, the compound was called inactive in [1].

`CCN(CC)c1ccc2c(C)cc(=O)oc2c1`: the call in [9] was inactive. Moreover, the AC50 is 10.3 µM (active) in assay [7] and 3.01 µM (active) in assay [10].

For the compound `CCCCC(CC)COP(=O)(O)OCC(CC)CCCC` (stereo unspecified), the compound was called inactive in assay [3].

For the compound `C1COCCN1`, the AC50 in assay [10] was 6.07 µM (active).

Regarding `Oc1ccc(Nc2ccccc2)cc1`, the result in assay [5] and in [8] was inactive.

Regarding `Nc1ccc(Oc2cccc(Oc3ccc(N)cc3)c2)cc1`, the compound was called inactive in assay [4] and in [10]. Further, the AC50 in [2] was 12.1 µM (active).

As to `CC(CCl)OP(=O)(OC(C)CCl)OC(C)CCl` (stereo unspecified), in assay [3], the compound was classed as inactive.
